From PubChem
In the library only some 27% were active in any assay of this set; here they are far more common.
sEH activator: soluble epoxide hydrolase (human) activation | P34913 | purified human sEH enzymatic activity, activator screen | activation, % at 2 µM | 91,000 compounds, 0.04% hits | AID 717; in the data active means activation above about 37%
CYP2C19 act: cytochrome P450 2C19 (human) activation; P33261; recombinant CYP2C19, luciferin-H EGE luminescence; stronger effect = higher value; 0 = fully inhibited enzyme, 1 = untreated enzyme; activation factor at 5 µM; 96,000 tested, under 10 active;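 active means activation factor of at least 2 at 5 µM in the primary screen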;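 further: 0 = wells with 2.5 mM tranylcypromine and 1 = vehicle-only wells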
Target sequence (P33261 whole entry, looked up): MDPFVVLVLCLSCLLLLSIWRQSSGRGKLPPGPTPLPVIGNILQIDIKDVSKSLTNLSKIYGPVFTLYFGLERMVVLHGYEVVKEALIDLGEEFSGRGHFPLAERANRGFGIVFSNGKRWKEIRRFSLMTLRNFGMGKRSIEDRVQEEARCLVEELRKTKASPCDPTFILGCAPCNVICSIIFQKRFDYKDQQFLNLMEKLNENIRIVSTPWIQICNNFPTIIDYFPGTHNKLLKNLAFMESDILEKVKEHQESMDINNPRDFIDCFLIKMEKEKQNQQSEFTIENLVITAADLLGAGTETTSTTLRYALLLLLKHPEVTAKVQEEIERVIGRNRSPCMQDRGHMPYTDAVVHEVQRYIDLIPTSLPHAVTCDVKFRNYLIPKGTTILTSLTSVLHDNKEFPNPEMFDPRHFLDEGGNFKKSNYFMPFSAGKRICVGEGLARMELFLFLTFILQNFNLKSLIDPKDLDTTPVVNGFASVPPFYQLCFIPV
CYP2C9 activ: increases human cytochrome P450 2C9 activity; recombinant CYP2C9, luciferin-H conversion, luminescence; stronger effect = higher value; factor 1 = untreated enzyme, 0 = blocked; 96,000 compounds, 1.4% hits; AID 1024; activation factor at 5 µM;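 active means activation factor of 2 or more for CYP2C9 at a 5 µM dose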;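 further: 0 = sulfaphenazole-blocked wells and 1 = vehicle-only wells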
sEH inhibitor: inhibitors of human soluble epoxide hydrolase; AID 707; inhibition, % at 2 µM; 91,000 compounds, 0.34% hits; recombinant human sEH enzymatic activity assay; in the data active means inhibition above about 80%
CYP2C19 inh: inhibitors of human CYP2C19. inhibition, % at 5 µM. P33261. CYP2C19 Supersomes, luciferin-H EGE luminescence, 30 min. AID 778. 96,000 compounds, 21% hits;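 active means CYP2C19 inhibition above a set limit at 5 µM in the primary screen, cut at about 50% in these data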;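 further: plate controls were negative control wells for no effect and 2.5 mM tranylcypromine positive control for full effect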
CYP2C9 inhib: inhibitors of human CYP2C9; inhibition, % at 5 µM; CYP2C9 Supersomes, luciferin-H conversion, luminescence; 96,000 compounds, 20% hits;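 active means blocking of liver enzyme CYP2C9 beyond about 50% at 5 µM, limit read from the data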
Active calls of the source: *; nt = no result shown.

SMILES	sEH activator	CYP2C19 act	CYP2C9 activ	sEH inhibitor	CYP2C19 inh	CYP2C9 inhib
CC(C)(C)c1ccc(Cn2ccc(-c3ccc4c(c3)OCO4)n2)cc1	-10	0.9	0.8	12	9	16
CC1=C(C(=O)N2CCCCC2)C2(CCC(C)CC2)OC1=O (stereo unspecified)	8	0.5	1	-8	51*	-1
C=CCC1(O)CC(c2ccco2)NC(c2ccco2)C1CCC (stereo unspecified)	-3	1.1	1.1	0	-15	-8
Cc1ccc(Cn2nnc3c(=O)[nH]c(C4CCN(C(=O)c5cccs5)CC4)nc32)cc1	0	0.5	0.3	-4	45	72*
COC(=O)c1ccccc1NC(=O)CSCC(=O)Nc1ccccc1	0	0.5	0.7	0	53*	34
Cc1ccccc1N(C(=O)Cn1nnc(-c2cccs2)n1)C(C(=O)NCCC(C)C)c1ccco1 (stereo unspecified)	14	0.4	0.2	-12	60*	84*
N#Cc1cccc(NC(=O)COc2ccc(-n3ccnc3)cc2)c1	-6	0	0	8	100*	99*
Cc1ccc(NC(=O)Cc2nc(CSc3nnc(-c4ccc5c(c4)OCO5)o3)cs2)cc1	-60	0.4	0.8	59	61*	20
COc1ccc(S(=O)(=O)N2CCCCCC2)cc1C(=O)OCc1c(C)noc1C	-4	0.5	0.1	4	50*	86*
Cc1cc(C)cc(NC(=O)CCN2CC(C)OC(C)C2)c1 (stereo unspecified)	nt	0.7	1	nt	33	-4
O=C(CN1CCN(S(=O)(=O)c2cc(Cl)ccc2Cl)CC1)Nc1ccc2c(c1)OCCO2	nt	0.5	2.2*	nt	54*	-123
COc1ccc(C2C(C#N)=C(/N=C/N3CCN(C)CC3)OC3=C2C(=O)CC(C)(C)C3)cc1 (stereo unspecified)	15	0.5	0.5	-18	51*	53*
CN(C)CCCNS(=O)(=O)c1cc(Cl)ccc1Cl	11	0.8	1.1	-7	17	-10
Cc1cc(O)c(C(C)C)cc1NC1=NS(=O)(=O)c2ccccc21	nt	0.9	0.8	nt	10	22
O=C(Nc1cccc(C(=O)N2CCOCC2)c1)c1cncc(Br)c1	10	1.1	1.2	-7	-12	-17
COc1ccc(CCN(Cc2cc3cc(C)ccc3[nH]c2=O)C(=O)N2CCCC2)cc1OC	nt	0.7	0	nt	32	98*
Cc1cccc(-c2noc(CCC(=O)Nc3ccccc3)n2)c1	-2	0.1	0.3	5	92*	75*
COc1cc(OC)c(C2SCCN2S(=O)(=O)c2ccc(F)cc2)cc1OC (stereo unspecified)	5	0.4	0.7	-5	60*	32
O=C(O)CC(Cc1ccccc1)c1ccc2c(c1)OCO2 (stereo unspecified)	12	0.8	0.9	-8	18	11
Clc1ccc(-c2nn3cnnc3s2)c(Cl)c1	nt	0.1	0.7	nt	89*	29
C=CCn1c(=O)c2c(nc(Br)n2Cc2ccccc2Cl)n(C)c1=O	nt	0.3	1	nt	71*	4
CC(=O)N1C2CCCCC2S[C@H]2CCCCC21 (stereo partly specified)	-5	1	0.7	5	0	31
CC(C)(C)C(=O)NC1CCN(S(C)(=O)=O)CC1	3	nt	nt	2	nt	nt
COc1cc(C(=O)N2CCCC(c3nc(-c4cccs4)no3)C2)cc(OC)c1OC (stereo unspecified)	10	0.4	0.5	-5	56*	47
Cc1oc(-c2ccccc2F)nc1CS(=O)(=O)CC(=O)N1CCN(c2ccccc2)CC1	-12	0.4	0.4	10	60*	65*
SMILES	sEH activator	CYP2C19 act	CYP2C9 activ	sEH inhibitor	CYP2C19 inh	CYP2C9 inhib
C=CCOC(=O)c1[nH]c2c(c1C)C(=O)CC(c1ccco1)C2 (stereo unspecified)	nt	0	0.2	nt	96*	80*
Cc1ccc(NC(=O)CN2C(=O)S/C(=C\c3cc(C)n(C)c3C)C2=O)cc1	-10	0.4	0.8	11	57*	20
COc1ccc2c(c1)c(C(=O)CN1CCN(C(=O)c3ccco3)CC1)c(C)n2C	nt	0.4	1	nt	57*	3
CCOC(=O)c1ccc2nc(C(F)(F)F)[nH]c(=O)c2c1	-14	1.1	0.4	14	-10	60*
O=C(CCS(=O)(=O)Cc1ccccc1)NCC1CCCO1 (stereo unspecified)	18	1	1.1	-14	-4	-10
Cc1oc2c(CN3CCOCC3)c(O)ccc2c(=O)c1-c1ccc(Br)cc1	6	0.7	0.5	-8	26	54*
O=C(Nc1ccccc1Cl)C1CCCN(S(=O)(=O)c2ccc(F)cc2)C1 (stereo unspecified)	-5	0.3	0.7	7	71*	32
CC(C)N(Cc1nc(-c2ccc(Cl)cc2)no1)C(=O)CCC1CCCC1	2	0.7	0.7	-3	30	33
COc1ccccc1Nc1nc(N)nc(CSc2nccc(C)n2)n1	-7	0.8	1.4	7	24	-40
O=[N+]([O-])c1ccccc1-c1ccc(/C=N/n2cnnc2)o1	6	0.8	1	-5	24	4
CNc1nc(NCCOC23CC4CC(CC(C4)C2)C3)nc(OCC(F)(F)F)n1	11	0.5	0.8	-7	46	21
c1ccc(-c2nnc3sc(CN4CCc5ccccc54)cn23)cc1	-3	nt	nt	6	nt	nt
COc1ccc(N/C=C(\C#N)c2nc3ccccc3n2C)c(OC)c1	-2	0.6	1.3	4	37	-29
COC(=O)CNC(=O)C1CCCN1C(=O)OC(C)(C)C (stereo unspecified)	-22	1.1	1.2	22	-12	-18
O=C(CSc1nc(-c2ccc(F)cc2)cs1)N1CCOCC1	-5	0.3	2.1*	10	69*	-110
COc1ccc(C(CNC(=O)c2cccc(Br)c2)N2CCCC2)cc1 (stereo unspecified)	-14	0.6	0.9	16	40	7
Cc1ccc(-c2nnc3ccc(SCC(=O)Nc4cc(C)on4)nn23)cc1	-2	1.1	0.5	2	-7	50*
Cc1ccccc1OCc1nc(-c2ccc(-n3cccc3)cc2)no1	-4	1.1	1	6	-7	4
Cc1ccc(-c2noc(CN(C(=O)CCCN3C(=O)c4ccccc4C3=O)C(C)C)n2)cc1	-2	nt	nt	1	nt	nt
COc1ccc(/C=N/Nc2ncc(-c3ccccc3)cn2)c(OC)c1	-2	nt	nt	0	nt	nt
CCc1nc(N)c(C#N)c(-c2ccccc2OC)c1C	-1	0.3	1	2	70*	-4
COc1cccc(NC(=O)CSc2ncnc3c2oc2ccccc23)c1	-9	0.9	0.9	12	6	7
